# In PubChem BioAssay (EPA / NIEHS):
# Values joined by “and” are separate entries in the source; they are usually repeats but may differ in a detail not shown here. Equal entries are not always repeated. Active and inactive are the calls of the source. How the source made its calls: active means hit-call score of the fitted dose curve at least 0.9, where 1 is the maximum; inactive means score below 0.9.
# Read-out: Vascular cell adhesion molecule 1 (VCAM1), VCAM1 (gene 7412)
# Test: BSK_BF4T_VCAM1: BioMAP Diversity Plus: BF4T Assay for Vascular cell adhesion molecule 1 (VCAM1) Biomarker Activity (AID 2284249)
# Conditions: primary human bronchial epithelial cells with fibroblasts
# Procedure: BSK_BF4T is a cell-based, multiplexed-readout assay that uses bronchial epithelial cells and dermal fibroblasts, a human vascular primary cell, with measurements taken at 24 hours after chemical dosing in a microplate: 96-well plate.BSK_BF4T_VCAM1 is an assay component measured in the BSK_BF4T assay. It measures VCAM-1 antibody related to regulation of gene expression using ELISA technology.Data from the assay component BSK_BF4T_VCAM1 was analyzed at the endpoint, BSK_BF4T_VCAM1, in the positive analysis fitting direction relative to DMSO as the negative control and baseline of activity. Using a type of binding reporter, gain or loss-of-signal activity can be used to understand protein changes. To generalize the intended target to other relatable targets, this assay endpoint is annotated to the 'cell adhesion molecules' intended target family, where the subfamily is 'Immunoglobulin CAM'.
# The levels of cell surface (or secreted, indicated by the prefix "s") biomarker endpoints were measured by ELISA. Overt cytotoxicity to cells in confluent adherent cultures (all systems other than the BT system) was assessed by measuring total protein levels using sulforhodamine B (SRB) staining in parallel cultures at the time of biomarker measurements, indicated as SRB endpoints. For proliferation assays for adherent cell types, individual cell types are cultured at sub-confluence and relative cell numbers quantified by SRB staining at time points optimized for each system (48 h: 3C and CASM3C systems; 72 h: BT and HDF3CGF systems; 96 h: SAg system). SRB was performed by staining cells with 0.1% SRB after fixation with 10% TCA and reading wells at 560 nm.Viability and proliferation of PBMC (T cells) was quantified by Alamar Blue reduction for the SAg and BT systems. For PBMC viability (referred to as PBMC Cytotoxicity within the assay endpoint names), cells were plated (75,000/well in a 96-well plate) and then chemical samples added for 1 h before addition of activators, SEB and TSST-1 (20 ng/mL final concentration each). Cells were incubated for 90 h. Then, Alamar Blue (20 uL/well) (Invitrogen, Cat DAL1100) was added for 6 h, and the plates were read with a fluorescence microplate reader at 546/580 nm (excitation/emission). For PBMC proliferation, cells were plated and activated as above but incubated for only 16 h prior to addition of Alamar Blue. Plates were read after 6 h.
SMILES,outcome,AC50
OCC(F)(F)C(F)(F)C(F)(F)C(F)(F)C(F)(F)C(F)(F)C(F)(F)C(F)(F)C(F)(F)C(F)(F)C(F)(F)F,inactive,
CN(CCO)S(=O)(=O)C(F)(F)C(F)(F)C(F)(F)C(F)(F)C(F)(F)C(F)(F)C(F)(F)C(F)(F)F,inactive,
C=CC(=O)OCCC(F)(F)C(F)(F)C(F)(F)C(F)(F)C(F)(F)C(F)(F)C(F)(F)C(F)(F)F,inactive,
O=C(O)CCC(F)(F)C(F)(F)C(F)(F)C(F)(F)C(F)(F)C(F)(F)F,inactive,
O=C(O)C(F)(F)OC(F)(F)C(F)(F)OC(F)(F)C(F)(F)OC(F)(F)C(F)(F)C(F)(F)C(F)(F)F,,7.4 µM (active) and 6.87 µM (active)
O=C(CC(=O)C(F)(F)C(F)(F)C(F)(F)F)c1cccs1,,20.6 µM (active) and 19.3 µM (active)
O=P(O)(O)CCC(F)(F)C(F)(F)C(F)(F)C(F)(F)C(F)(F)C(F)(F)F,inactive,
O=S(=O)(O)C(F)(F)C(F)(F)C(F)(F)C(F)(F)C(F)(F)C(F)(F)C(F)(F)C(F)(F)C(F)(F)C(F)(F)F,inactive,
O=C(O)CCC(F)(F)C(F)(F)C(F)(F)C(F)(F)C(F)(F)F,inactive,
CN(Cc1cnc2nc(N)nc(N)c2n1)c1ccc(C(=O)N[C@@H](CCC(=O)O)C(=O)O)cc1,inactive,
O=P(O)(O)CCC(F)(F)C(F)(F)C(F)(F)C(F)(F)C(F)(F)C(F)(F)C(F)(F)C(F)(F)F,inactive,
